Compound activity as filed in PubChem.
Rows were chosen to be rich in hits. Some 2.8% of all compounds tested hit in one or more screens of this group.
Peg3 promoter: Peg3 promoter-driven luciferase inhibitors, primary screen, cell-based, HeLa, luciferase luminescence. inhibition, % at 20 µM. 1.7% of 360,000 active. HeLa PEG-Prom luciferase reporter, overnight;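 active = inhibition of at least 50% at 20 µM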
CF NFkB block: inhibitors of PAF-induced NF-kB signaling, primary screen, cell-based, GFP fluorescence, uHTS | KKLEB NF-kB-GFP reporter, GFP fluorescence overnight | inhibition, % at 5 µM | 0.86% of 360,000 active;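 active = at least 50% inhibition at 5 µM, scaled per plate between neutral and stimulator controls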;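 also: PAF is a Pseudomonas aeruginosa culture filtrate used as stimulus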
HIF-2a inh: HIF-2a reporter inhibitors, primary screen, luminescence, 786-0 RCC cells; 0.72% of 360,000 active; 786-0 RCC cells HIF-2a reporter, luciferase luminescence, overnight; inhibition, % at 18.8 µM; AID 624352, 2012;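 active = inhibition of the luminescence signal of 40% or more relative to plate controls, in a single-dose primary screen at 18.75 µM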
MITF TRPM1 inh: inhibitors of MITF-dependent TRPM1 promoter reporter, primary screen, cell-based, SK-MEL-5, single point, luciferase; SK-MEL-5 TRPM1 promoter luciferase, 24 h; inhibition, % at 12.5 µM; 0.83% of 330,000 active; AID 488899, 2010;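 active = mean inhibition across replicates of 60% or more, whatever share of single replicates reaches that level; inconclusive = some that reach 60%, reason not given; inactive = mean inhibition across replicates below 60%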
KKLEB cytotox: cytotoxicity in KKLEB CF airway cells, primary screen, cytotoxicity control for CF NF-kB inhibitor project, cell-based, uHTS, fluorescence assay plates; KKLEB CF airway cells viability, ATPlite luminescence, overnight; stronger effect = lower value; cells stimulated with P. aeruginosa culture filtrate; activity change (cytotoxicity), % at 5 µM; 0.36% of 360,000 active; AID 602141, 2011;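 active = corrected activity change at or below -50% at 5 µM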
Shn3 3UTR inh: reduction of Shn3 3'UTR firefly luciferase signal, primary screen, Schnurri-3 inhibitor project, cell-based, Clone20 osteoblasts, set 2; Clone20 osteoblast Shn3 3'UTR firefly luciferase, 24 h; inhibition, % at 12.5 µM; 0.52% of 360,000 active;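 active = mean inhibition of at least 75% with every replicate also reaching 75%; inconclusive = mean inhibition at least 75% but some replicate below; inactive = mean inhibition below 75%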
Numbers stand for hits; n = inactive; u = inconclusive; x = not tested or not shown.

SMILES	Peg3 promoter	CF NFkB block	HIF-2a inh	MITF TRPM1 inh	KKLEB cytotox	Shn3 3UTR inh
COCCNc1nc(NCc2cccc(OC)c2)c2sc(-c3ccccc3)cc2n1	57	n	n	x	n	n
O=[N+]([O-])c1cc(CN2CCCC2)c2cccnc2c1O	n	n	n	n	n	n
Cc1cc(C)c2c(N)c(C(=O)c3ccccc3)sc2n1	n	n	n	x	n	n
Cc1ccc2c(c1)sc(-c1ccc(N(C)C)cc1)[n+]2C	n	n	n	62	n	n
COc1ccc([C@@H]2CC(=O)c3c(O)cc(O)cc3O2)cc1O	n	n	n	n	n	n
Cn1c(=N)n(CC(=O)c2ccc(Cl)c(Cl)c2)c2ccccc21	80.8	n	n	n	n	n
Cc1cc(C2=NNC(=NC3CCCCC3)SC2)c(C)n1-c1c(C)n(C)n(-c2ccccc2)c1=O	n	n	n	n	n	n
CC(=O)Nc1ccc(C(=O)Nc2cccc(S(=O)(=O)N(C)c3ccccc3)c2)cc1	n	n	n	n	n	n
COc1ccc(N/N=C/c2c(C(=O)O)ccc3ccccc23)cc1	n	n	n	x	n	93
COc1ccc(OC)c(C(c2nnnn2Cc2ccccc2)N2CCN(C3CCCCC3)CC2)c1 (stereo not drawn)	n	n	n	n	n	90
CS(=O)(=O)c1nc(S(=O)(=O)c2ccc(Cl)cc2)c(N2CCOCC2)s1	n	n	n	67	n	n
CCOc1ccc2nc(NC(=O)CSc3nc4c(c(=O)n(C)c(=O)n4C)n3C(C)C)sc2c1	n	n	n	n	n	n
Cc1ccccc1OCCSCc1nc2ccccc2[nH]1	n	n	n	n	n	n
NC(=NCCc1ccccc1)NS(=O)(=O)c1ccccc1F	n	n	n	n	n	n
COc1ccc(OC)c2c1C(=O)C(Cl)=C(Cl)C2=O	107	90	94	88	-54	x
CCC(C)Sc1cc(-c2nc3ccc(C)cn3c2NCc2ccccc2)ccc1OC (stereo not drawn)	96	58	n	n	n	97
O=C(CCCN1C(=O)/C(=C/c2ccccc2Cl)SC1=S)Nc1cccnc1	71	n	n	n	n	n
CCCCC[n+]1cccc2c3ccccc3ccc21	n	n	n	n	n	n
Cc1cc2nc3ccc(=[N+](C)C)cc-3sc2cc1N	n	52	n	96	n	n
Cc1ccc(SC[C@H](C)CN2CC[C@H](C(C)(C)C)CCC2=O)cc1	n	n	n	n	n	n
O=C1/C(=C/c2cccs2)COc2ccccc21	n	n	n	n	n	n
Oc1ccc(Cc2ccccc2)c2cccnc12	69	n	n	x	n	n
Cc1ccc(C(=O)NNC(=O)CCCN2C(=O)/C(=C/c3ccccc3Cl)SC2=S)cc1	n	n	87	n	n	n
CCOc1ccc(OCc2cccc(C(=O)Nc3ccc(CN4CCCCC4)cc3)c2)cc1	50	n	n	n	n	n
Cc1ccc(NC(=O)c2ncn(CC(=O)N[C@H](C)c3cccc4ccccc34)n2)cc1C	n	n	n	n	n	n
COc1ccc(Nc2ncc(C(=O)N3CCN(c4ccc(F)cc4)CC3)c3ccccc23)cc1	59	n	n	n	n	n
COc1ccc(S(=O)(=O)Nc2ccc(O)c3ccccc23)cc1	n	90	n	69	n	n
CC1=NN(C(=O)c2ccc(Cn3cc([N+](=O)[O-])cn3)cc2)C(O)(C(F)(F)F)C1 (stereo not drawn)	n	n	n	n	n	n
O=C(Nc1ccc(F)c(Cl)c1)c1cc(C2CCCN(C(=O)c3cccs3)C2)on1 (stereo not drawn)	n	n	n	x	n	n
